Measurements from PubChem BioAssay (Tox21).
Where “and” joins values, the source holds several entries; their conditions need not be identical. Equal entries are not always repeated. Results filed as inconclusive are left out. A structure can be active in one record and inactive in another. Calls of active or inactive are those of the source. Unless noted, calls come from the whole dose curve; as a rule, active = well fitted curve in the direction sought with a large enough effect in the repeat runs; inconclusive = weak or mixed curves; inactive = no such curve, though single readings can be large; an effect the other way counts as inactive or inconclusive.

Key:
[1] = qHTS assay to identify aromatase inhibitors - cell viability counter screen (AID 743084);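 note: cells stimulated with testosterone during compound exposure; nearly all actives have a fitted effect of over 55% in size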; note: potency is the fitted concentration of half-maximal effect
[2] = biological target: Aryl hydrocarbon receptor (Homo sapiens) (UniProt P35869); test: qHTS assay to identify small molecule that activate the aryl hydrocarbon receptor (AhR) signaling pathway (AID 743085); note: nearly all actives have a fitted effect of over 15% in size; note: potency is the fitted concentration of half-maximal effect;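 for activation: HG2L7.5c1 human HepG2 liver cells with stably integrated DRE-driven firefly reporter; series mostly up to about 70 µM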
Aryl hydrocarbon receptor (Homo sapiens), sequence (P35869 whole entry, looked up): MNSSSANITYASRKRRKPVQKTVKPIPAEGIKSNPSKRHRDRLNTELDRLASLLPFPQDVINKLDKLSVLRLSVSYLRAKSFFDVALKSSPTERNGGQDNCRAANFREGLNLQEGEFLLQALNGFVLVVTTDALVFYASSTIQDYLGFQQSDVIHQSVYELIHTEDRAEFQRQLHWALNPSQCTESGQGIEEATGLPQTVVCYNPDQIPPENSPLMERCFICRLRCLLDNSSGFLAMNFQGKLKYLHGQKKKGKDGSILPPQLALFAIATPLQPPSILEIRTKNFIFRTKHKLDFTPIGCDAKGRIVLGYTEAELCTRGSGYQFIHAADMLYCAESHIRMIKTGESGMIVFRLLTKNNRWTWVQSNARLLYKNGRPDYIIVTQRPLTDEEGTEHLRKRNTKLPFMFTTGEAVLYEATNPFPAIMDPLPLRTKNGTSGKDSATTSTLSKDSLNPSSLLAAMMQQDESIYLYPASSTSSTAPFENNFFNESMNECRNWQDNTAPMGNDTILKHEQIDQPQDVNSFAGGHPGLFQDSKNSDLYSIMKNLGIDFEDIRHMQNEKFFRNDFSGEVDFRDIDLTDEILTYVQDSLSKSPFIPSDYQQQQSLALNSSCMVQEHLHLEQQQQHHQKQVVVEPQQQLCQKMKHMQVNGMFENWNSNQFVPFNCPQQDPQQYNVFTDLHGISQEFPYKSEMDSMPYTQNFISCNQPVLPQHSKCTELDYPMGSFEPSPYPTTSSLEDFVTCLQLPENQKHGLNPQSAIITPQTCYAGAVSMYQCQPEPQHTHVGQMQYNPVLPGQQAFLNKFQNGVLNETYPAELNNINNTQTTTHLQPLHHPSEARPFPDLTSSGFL
Procedure, shortened: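 Luminescence read-out: ONE-Glo reagent, 30 min at room temperature, in HG2L7.5c1 HepG2 reporter cells treated 24 h at 37C. Viability was measured beforehand by CellTiter-Fluor fluorescence after 30 min at 37C.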

[3] = qHTS assay to identify small molecule that activate the aryl hydrocarbon receptor (AhR) signaling pathway - cell viability counter screen (AID 743086); note: nearly all actives have a fitted effect of over 45% in size; note: potency is the fitted concentration of half-maximal effect
Procedure, shortened: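 HepG2-AhR-luc (HG2L7.5c1) cells, 4000/well, treated 24 h at 37 C with compound; viability measured as CellTiter-Fluor fluorescence after 30 min in the same wells as the luciferase read.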

[4] = qHTS assay to identify small molecule antagonists of the peroxisome proliferator-activated receptor gamma (PPARg) signaling pathway - cell viability counter screen (AID 743194); note: nearly all actives have a fitted effect of over 55% in size; note: potency is the fitted concentration of half-maximal effect
Procedure, shortened: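 Cytotoxicity counter screen in PPARg-bla HEK293H cells, same wells as reporter assay. Compounds plus 50 nM rosiglitazone (final) for 17 h at 37 C, then viability read by CellTiter-Glo luminescence.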

[5] = qHTS assay for small molecule agonists of the antioxidant response element (ARE) signaling pathway - cell viability counter screen (AID 743203; calls by dose curve; note: nearly all actives have a fitted effect of over 55% in size; note: potency is the fitted concentration of half-maximal effect)
Procedure, shortened: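 Cells (ARE-bla HepG2, 2,000/well) receive DMSO-dissolved compounds after a 5 hrs rest. Plates incubate 16 hrs at 37C/5% CO2. CellTiter-Glo luminescence is then recorded after 30 min at room temperature.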

[6] = biological target: Peroxisome proliferator-activated receptor delta (Homo sapiens) (UniProt Q03181); test: qHTS assay to identify small molecule agonists of the peroxisome proliferator-activated receptor delta (PPARd) signaling pathway (AID 743212; calls by dose curve; note: potency is the fitted concentration of half-maximal effect)
Peroxisome proliferator-activated receptor delta (Homo sapiens), sequence (Q03181 whole entry, looked up): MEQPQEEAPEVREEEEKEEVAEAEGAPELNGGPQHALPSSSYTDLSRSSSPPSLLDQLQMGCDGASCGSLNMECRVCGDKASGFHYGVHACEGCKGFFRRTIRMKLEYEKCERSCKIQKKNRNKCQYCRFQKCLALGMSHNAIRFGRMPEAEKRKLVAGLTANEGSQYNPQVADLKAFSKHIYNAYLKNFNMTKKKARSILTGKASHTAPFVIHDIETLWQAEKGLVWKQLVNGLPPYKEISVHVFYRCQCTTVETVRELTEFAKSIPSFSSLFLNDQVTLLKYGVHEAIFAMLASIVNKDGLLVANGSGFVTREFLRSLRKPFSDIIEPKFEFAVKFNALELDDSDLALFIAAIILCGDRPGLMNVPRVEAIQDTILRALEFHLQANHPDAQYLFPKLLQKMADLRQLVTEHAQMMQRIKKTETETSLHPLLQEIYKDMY
Procedure, shortened: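 GeneBLAzer UAS-bla HEK293H cells carrying a PPARδ construct were exposed to compounds at 37 °C. Beta-lactamase activity was read by FRET fluorescence after 2 h at room temperature with LiveBLAzer B/G substrate.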

[7] = qHTS assay to identify small molecule antagonists of the peroxisome proliferator-activated receptor delta (PPARd) signaling pathway - cell viability counter screen (AID 743213); note: nearly all actives have a fitted effect of over 50% in size; note: potency is the fitted concentration of half-maximal effect
Procedure, shortened: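 Luminescence from CellTiter-Glo, added after the bla read and incubated 30 min at room temperature, gives viability of HEK293H PPARd-bla cells exposed to compounds for 17 h at 37 C with 300 nM L165041.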

[8] = qHTS assay to identify small molecule antagonists of the farnesoid-X-receptor (FXR) signaling pathway - cell viability counter screen (AID 743221; active = well fitted cell-killing curve with a large enough effect in the repeat runs, not every such curve was filed as active; note: nearly all actives have a fitted effect of over 50% in size; note: potency is the fitted concentration of half-maximal effect)
Procedure, shortened: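 HEK 293T FXR-bla cells, 5 h pre-incubation; compound + CDCA 50 uM final, 16 h, 37 C; beta-lactamase FRET read first, then CellTiter-Glo luminescence, 30 min RT.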

[9] = biological target: Vitamin D3 receptor (Homo sapiens) (UniProt P11473); test: qHTS assay to identify small molecule agonists of the vitamin D receptor (VDR) signaling pathway (AID 743222; calls by dose curve; note: potency is the fitted concentration of half-maximal effect)
Vitamin D3 receptor (Homo sapiens), sequence (P11473 whole entry, looked up): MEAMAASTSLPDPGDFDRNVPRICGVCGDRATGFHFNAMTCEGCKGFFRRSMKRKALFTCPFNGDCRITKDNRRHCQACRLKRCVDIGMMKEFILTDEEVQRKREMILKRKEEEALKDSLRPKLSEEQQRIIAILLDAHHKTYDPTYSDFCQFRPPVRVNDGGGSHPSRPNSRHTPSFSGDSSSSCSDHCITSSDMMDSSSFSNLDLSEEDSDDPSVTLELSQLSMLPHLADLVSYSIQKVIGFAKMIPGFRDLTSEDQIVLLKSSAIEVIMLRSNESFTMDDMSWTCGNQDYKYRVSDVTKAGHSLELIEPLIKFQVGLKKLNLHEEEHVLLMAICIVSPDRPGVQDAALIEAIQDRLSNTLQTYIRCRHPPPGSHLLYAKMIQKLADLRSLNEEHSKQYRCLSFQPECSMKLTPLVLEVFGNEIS
Procedure, shortened: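 Agonist activity measured in VDR-bla reporter cells. Exposure 16 h, 37C, 5% CO2; detection by B/G FRET substrate, 2 h RT.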

[10] = biological target: Vitamin D3 receptor (Homo sapiens) (UniProt P11473); test: qHTS assay to identify small molecule antagonists of the vitamin D receptor (VDR) signaling pathway (AID 743223; active = well fitted inhibition curve with a large enough effect in the signal ratio in the repeat runs, not every such curve was filed as active; the % refers to the signal ratio; note: potency is the fitted concentration of half-maximal effect)
Procedure, shortened: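 Beta-lactamase reporter read-out: FRET substrate fluorescence after 2 h at room temperature, following 16 h exposure of VDR-bla cells to test compound plus 3 nM (final) 1alpha,25-dihydroxyvitamin D3 agonist at 37C.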

[11] = biological target: Bile acid receptor (Homo sapiens) (UniProt Q96RI1); test: qHTS assay to identify small molecule antagonists of the farnesoid-X-receptor (FXR) signaling pathway (AID 743217; active = well fitted inhibition curve with a large enough effect in the signal ratio in the repeat runs, not every such curve was filed as active; the % refers to the signal ratio; note: potency is the fitted concentration of half-maximal effect)
Bile acid receptor (Homo sapiens), sequence (Q96RI1 whole entry, looked up): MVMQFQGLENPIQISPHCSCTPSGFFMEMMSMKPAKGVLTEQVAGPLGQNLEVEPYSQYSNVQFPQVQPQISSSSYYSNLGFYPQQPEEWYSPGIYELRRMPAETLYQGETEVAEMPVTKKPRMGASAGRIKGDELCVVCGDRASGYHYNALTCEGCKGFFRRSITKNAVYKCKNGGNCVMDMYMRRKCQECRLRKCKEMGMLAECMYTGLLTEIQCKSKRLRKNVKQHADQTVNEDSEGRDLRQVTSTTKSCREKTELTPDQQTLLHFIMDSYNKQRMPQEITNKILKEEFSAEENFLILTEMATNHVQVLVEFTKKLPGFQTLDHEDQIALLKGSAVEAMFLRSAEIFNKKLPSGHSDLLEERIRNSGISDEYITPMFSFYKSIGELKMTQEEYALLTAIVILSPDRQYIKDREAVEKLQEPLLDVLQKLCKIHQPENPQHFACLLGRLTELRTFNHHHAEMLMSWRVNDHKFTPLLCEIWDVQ
Procedure, shortened: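 Beta-lactamase reporter under UAS control in HEK 293T cells; compound exposure 16 h at 37 °C in the presence of chenodeoxycholic acid (50 uM final); signal from B/G FRET substrate after 2 h at room temperature.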

[12] = qHTS assay to identify small molecule agonists of the farnesoid-X-receptor (FXR) signaling pathway - cell viability counter screen (AID 743218); note: nearly all actives have a fitted effect of over 45% in size; note: potency is the fitted concentration of half-maximal effect
Procedure, shortened: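 In GeneBLAzer FXR-UAS-bla HEK 293T cells, compounds act for 16 h at 37 C. Cell viability is then scored in the reporter wells by CellTiter-Glo, 30 min at RT, luminescence.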

[13] = biological target: Bile acid receptor (Homo sapiens) (UniProt Q96RI1); test: qHTS assay to identify small molecule agonists of the farnesoid-X-receptor (FXR) signaling pathway (AID 743220; active = well fitted activation curve with a large enough effect in the signal ratio in the repeat runs, not every such curve was filed as active; the % refers to the signal ratio)
Procedure, shortened: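 Beta-lactamase reporter under UAS control in GeneBLAzer FXR HEK 293T cells (5000/well) measured with LiveBLAzer FRET substrate after 2 h at room temperature. Compound exposure lasted 16 h at 37C.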

[14] = qHTS assay for small molecule activators of the heat shock response signaling pathway - cell viability counter screen (AID 743209); note: nearly all actives have a fitted effect of over 50% in size; note: potency is the fitted concentration of half-maximal effect
Procedure, shortened: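 Quantitative HTS format, Tox21 10K library. HeLa cells carrying an HSE-driven beta-lactamase reporter were treated 5 h at 37 C, then assessed for viability by CellTiter-Glo luminescence.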

[15] = qHTS assay to identify small molecule agonists of the peroxisome proliferator-activated receptor delta (PPARd) signaling pathway - cell viability counter screen (AID 743211); note: nearly all actives have a fitted effect of over 55% in size; note: potency is the fitted concentration of half-maximal effect
Procedure, shortened: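 Read-out: CellTiter-Glo luminescence, 30 min RT, measured in the same wells as the beta-lactamase reporter. Cells: GeneBLAzer PPAR delta UAS-bla HEK293H, 3000 cells/well, compound exposure 17 h at 37C.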

[16] = biological target: Peroxisome proliferator-activated receptor delta (Homo sapiens) (UniProt Q03181); test: qHTS assay to identify small molecule antagonists of the peroxisome proliferator-activated receptor delta (PPARd) signaling pathway (AID 743215; active = well fitted inhibition curve with a large enough effect in the signal ratio in the repeat runs, not every such curve was filed as active; the % refers to the signal ratio;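 note: cells stimulated with agonist L165041 at 300 nM final during compound exposure; series mostly up to about 62 µM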)
Procedure, shortened: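 Antagonist-mode beta-lactamase reporter screen: HEK293H cells with UAS-bla under PPARd control, stimulated by 300 nM L165041 (final) alongside test compound for 17 h at 37 C, then FRET fluorescence after 2 h substrate incubation.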

[17] = biological target: Peroxisome proliferator-activated receptor gamma (Homo sapiens) (UniProt P37231); test: qHTS assay to identify small molecule agonists of the peroxisome proliferator-activated receptor gamma (PPARg) signaling pathway (AID 743094; active = well fitted activation curve with a large enough effect in the signal ratio in the repeat runs, not every such curve was filed as active; the % refers to the signal ratio)
Peroxisome proliferator-activated receptor gamma (Homo sapiens), sequence (P37231 whole entry, looked up): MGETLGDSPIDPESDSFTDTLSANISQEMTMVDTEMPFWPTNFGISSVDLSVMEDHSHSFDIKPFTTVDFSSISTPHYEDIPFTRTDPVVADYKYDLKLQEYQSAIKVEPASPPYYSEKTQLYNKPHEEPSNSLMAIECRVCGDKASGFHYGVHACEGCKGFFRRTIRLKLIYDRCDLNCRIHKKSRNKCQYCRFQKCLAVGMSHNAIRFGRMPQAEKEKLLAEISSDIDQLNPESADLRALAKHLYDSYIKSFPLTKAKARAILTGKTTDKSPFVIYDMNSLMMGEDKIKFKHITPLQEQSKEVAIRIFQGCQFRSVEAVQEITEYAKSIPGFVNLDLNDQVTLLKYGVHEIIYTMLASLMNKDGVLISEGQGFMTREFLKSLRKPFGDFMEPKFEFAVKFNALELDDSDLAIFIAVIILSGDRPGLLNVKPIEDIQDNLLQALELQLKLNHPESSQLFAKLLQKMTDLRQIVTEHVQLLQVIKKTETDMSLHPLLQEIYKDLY
Procedure, shortened: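 Stably transfected HEK293H cells (GeneBLAzer PPARg UAS-bla) were incubated with test substances for 17 h at 37C after a 5 h pre-incubation; beta-lactamase activity was then detected by FRET substrate fluorescence.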

[18] = biological target: Peroxisome proliferator-activated receptor gamma (Homo sapiens) (UniProt P37231); test: qHTS assay to identify small molecule antagonists of the peroxisome proliferator-activated receptor gamma (PPARg) signaling pathway (AID 743191; calls by dose curve; note: series mostly up to about 63 µM; nearly all actives have a fitted effect of over 30% in size)
Procedure, shortened: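 GeneBLAzer PPARg UAS-bla HEK293H cells, 5 h post-plating, exposed to compounds 17 h at 37C. LiveBLAzer B/G FRET substrate added for 1 h at room temperature; beta-lactamase reporter read by fluorescence intensity.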

[19] = qHTS assay for small molecule activators of the heat shock response signaling pathway (AID 743210; active = well fitted activation curve with a large enough effect in the signal ratio in the repeat runs, with a control signal flat, not every such curve was filed as active; the % refers to the signal ratio; note: series mostly up to about 63 µM)
Procedure, shortened: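 HSE-bla HeLa cells (beta-lactamase reporter under heat shock response elements), plated overnight, then exposed to compounds 5 h at 37 C; LiveBLAzer B/G FRET substrate added, 2.5 h at room temperature, fluorescence intensity read.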

Measured: Potency

O=C1CCCc2c1cc1ccc3cccc4ccc2c1c34
inactive: [1] | [3] | [4] | [5] | [7] | [8] | [10]
active: [2] 69.4 µM | [6] 49.6 µM | [9] 19.7 µM

CCCCCCCCOc1ccccc1C(=O)Nc1ccc(C(=O)OCC[N+](C)(CC)CC)cc1
inactive: [1] | [2] | [3] | [11] | [12] | [13] | [9] | [10]
active: [5] 29.8 µM

O=C(OC[C@H]1O[C@@H](OC(=O)c2cc(O)c(O)c(OC(=O)c3cc(O)c(O)c(O)c3)c2)[C@H](OC(=O)c2cc(O)c(O)c(OC(=O)c3cc(O)c(O)c(O)c3)c2)[C@@H](OC(=O)c2cc(O)c(O)c(OC(=O)c3cc(O)c(O)c(O)c3)c2)[C@@H]1OC(=O)c1cc(O)c(O)c(OC(=O)c2cc(O)c(O)c(O)c2)c1)c1cc(O)c(O)c(OC(=O)c2cc(O)c(O)c(O)c2)c1
active: [1] 18.8 µM | [3] 21.1 µM and 16.5 µM | [7] 13.2 µM
inactive: [2] | [12] | [8] | [9]

COc1ccc(C(=O)/C(Br)=C\C(=O)O)cc1
active: [1] 17.2 µM
inactive: [2] | [3] | [14] | [15] | [7] | [12] | [8]

Cc1cc(O)c(C(C)(C)C)cc1C(C)(C)C
active: [1] 54.5 µM | [4] 49 µM | [5] 54.5 µM | [14] 43.6 µM | [15] 43.6 µM | [7] 34.7 µM | [11] 49 µM | [12] 54.9 µM | [8] 49 µM | [10] 19.5 µM
inactive: [2]

Oc1cc2ccccc2c2ccccc12
active: [1] 8.63 µM | [2] 8.63 µM | [3] 24.3 µM | [4] 3.89 µM | [5] 9.69 µM | [15] 6.92 µM | [7] 5.49 µM | [12] 11 µM | [8] 9.77 µM

Oc1c(Cl)cc(Cl)c2cccnc12
inactive: [1] | [3] | [14] | [8]
active: [2] 4.73 µM

O=C(Oc1cccc2cccnc12)c1ccccc1
active: [1] 21.1 µM | [15] 3.35 µM | [7] 4.22 µM | [12] 9.44 µM | [8] 8.41 µM
inactive: [2] | [3] | [4] | [6] | [10]

O=C(OCC(COC(=O)c1ccccc1)(COC(=O)c1ccccc1)COC(=O)c1ccccc1)c1ccccc1
not listed: [6] | [11] | [13] | [14] | [17] | [18] | [19]
inactive: all other assays above

O=c1[nH]sc2ccccc12
active: [1] 24.3 µM | [3] 68.6 µM | [5] 30.6 µM | [15] 17.4 µM | [7] 17.4 µM | [12] 49 µM | [8] 49 µM
inactive: [2] | [9]

CCN(Cc1cccnc1)C(=O)c1cccc(Cl)c1[C@]1(C)C(=O)N(Cc2ccc(OC)cc2OC)c2ccc(Cl)cc21
active: [1] 16.1 µM | [3] 11.4 µM | [5] 5.09 µM | [15] 4.08 µM | [7] 5.13 µM | [12] 3.63 µM | [8] 11.5 µM | [9] 45.8 µM
inactive: [2] | [14]

CCCCN(CCCC)c1ccc(C(=O)c2ccccc2C(=O)O)c(O)c1
inactive: [1] | [2] | [3] | [13]
active: [4] 44.1 µM | [14] 62.2 µM | [15] 44.1 µM | [7] 44.1 µM | [8] 44.1 µM

CC(C)(C)NC(=O)[C@@H]1C[C@@H]2CCCC[C@@H]2CN1C[C@@H](O)[C@H](Cc1ccccc1)NC(=O)[C@H](CC(N)=O)NC(=O)c1ccc2ccccc2n1
inactive: [2] | [6] | [13]
active: [1] 11.9 µM and 13.9 µM | [3] 26.6 µM and 22 µM | [4] 49.6 µM | [15] 35.1 µM | [7] 44.2 µM | [12] 55.7 µM

CNCc1cc(F)ccc1Oc1ccc(Cl)c(Cl)c1
active: [5] 61.1 µM | [12] 49 µM
not listed: [3] | [7] | [10] | [11] | [13] | [15]
inactive: all other assays above

Cc1cc(O)c(Cl)c(C)c1Cl
active: [1] 61.1 µM | [5] 30.6 µM | [14] 38.9 µM | [11] 49 µM | [12] 49 µM | [8] 49 µM
inactive: [2] | [17] | [9]

COCCCC/C(=N\OCCN)c1ccc(C(F)(F)F)cc1
not listed: [3] | [8] | [10] | [12] | [15] | [17] | [18]
inactive: all other assays above

CC(=O)N1CCN(c2ccc(OC[C@H]3CO[C@](Cn4ccnc4)(c4ccc(Cl)cc4Cl)O3)cc2)CC1
active: [2] 6.68 µM | [4] 43.6 µM | [5] 61.1 µM | [15] 34.7 µM | [7] 27.5 µM | [11] 43.6 µM | [12] 49 µM | [8] 54.9 µM
inactive and 61.1 µM (active): [1]
inactive and 27.3 µM (active): [3]
